Shown are actives, neighbours in structure and some others; about 3.4% of the full set was active somewhere.
pPAFAH inh: pPAFAH enzyme inhibitors, primary screen, biochemical, fluorescence polarization, human; inhibition, % at 3.39 µM; 330,000 compounds, 1.5% hits; Platelet-activating factor acetylhydrolase (Homo sapiens), Q13093; recombinant pPAFAH, FP-rhodamine probe fluorescence polarization;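 active = inhibition above the mean inhibition across the screen plus 3 SD, cut at about 25% in these data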;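 also: inhibitors block binding of the rhodamine activity-based probe so polarization drops; 0% = enzyme with DMSO and 100% = wells lacking pPAFAH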
Target sequence (Q13093 whole entry, looked up): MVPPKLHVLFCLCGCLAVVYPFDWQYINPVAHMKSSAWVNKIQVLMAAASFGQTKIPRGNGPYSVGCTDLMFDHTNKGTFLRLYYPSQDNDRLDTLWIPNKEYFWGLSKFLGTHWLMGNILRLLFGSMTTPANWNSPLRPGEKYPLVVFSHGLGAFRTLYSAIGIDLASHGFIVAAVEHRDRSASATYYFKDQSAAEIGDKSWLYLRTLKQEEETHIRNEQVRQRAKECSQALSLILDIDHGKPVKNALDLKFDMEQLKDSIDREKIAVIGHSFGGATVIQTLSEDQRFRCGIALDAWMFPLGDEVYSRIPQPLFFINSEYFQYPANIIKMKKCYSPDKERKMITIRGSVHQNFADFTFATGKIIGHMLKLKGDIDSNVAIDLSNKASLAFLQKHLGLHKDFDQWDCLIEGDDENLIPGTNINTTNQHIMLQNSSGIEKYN
PP5 primary: PP5 phosphatase inhibitors, primary screen, biochemical, fluorescence; inhibition, % at 6.7 µM; 320,000 compounds, 0.18% hits; AID 1987, 2009; purified PP5c, OMFP substrate fluorescence;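 active = inhibition above the campaign's mean inhibition across all tested compounds plus 3 SD, cut at about 9.5% in these data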;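 also: 0% = DMSO only and 100% = 100 µM cantharidin control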
PAFAH2 inh: PAFAH2 enzyme inhibitors, primary screen, biochemical, fluorescence polarization, human; Platelet-activating factor acetylhydrolase 2, cytoplasmic (Homo sapiens), Q99487; recombinant PAFAH2, FP-rhodamine activity probe; inhibition, % at 3.39 µM; 340,000 compounds, 0.99% hits; AID 492956, 2010;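 active = inhibition above the mean over all tested compounds plus 3 SD, cut at about 30% in these data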;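 also: inhibitors block probe labeling of enzyme so polarization drops; 0% = enzyme with DMSO and 100% = wells lacking PAFAH2 protein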
PAFAH1B2 inh: PAFAH1B2 enzyme inhibitors, primary screen, biochemical, fluorescence polarization, human; recombinant PAFAH1B2, FP-rhodamine activity probe; inhibition, % at 3.39 µM; 340,000 compounds, 1.2% hits; AID 492953, 2010;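 active = inhibition above the mean of all tested compounds plus 3 SD, cut at about 24% in these data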;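 also: 0% = enzyme with DMSO and 100% = wells lacking PAFAH1B2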
PP1 counter: PP1-alpha phosphatase inhibitors, primary screen, counter-screen for PP5 inhibitor project, biochemical, fluorescence, OMFP substrate, single point. Serine/threonine-protein phosphatase PP1-alpha catalytic subunit (Homo sapiens), P62136. purified PP1alpha. inhibition, % at 6.7 µM. 320,000 compounds, 0.9% hits. AID 2235, 2010;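 active = inhibition above the mean inhibition of all tested compounds plus 3 SD, computed separately for each screening campaign, cut at about 15% in these data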
PAFAH1B3 inh: PAFAH1B3 enzyme inhibitors, primary screen, biochemical, fluorescence polarization, human | Platelet-activating factor acetylhydrolase IB subunit alpha1 (Homo sapiens), Q15102 | 340,000 compounds, 0.28% hits | inhibition, % at 3.39 µM | AID 492972, 2010 | recombinant PAFAH1B3, FP-rhodamine probe;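 active = inhibition above the screen-wide average of all tested compounds plus 3 SD, cut at about 25% in these data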;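 also: 0% = enzyme with DMSO only and 100% = wells lacking PAFAH1B3 protein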
* = called active by the depositor; · = no result given.

SMILES	pPAFAH inh	PP5 primary	PAFAH2 inh	PAFAH1B2 inh	PP1 counter	PAFAH1B3 inh
CC(C)c1ccc(C(C)NCCS(=O)(=O)c2ccc(Br)cc2)cc1 (stereo not drawn)	2	6	-5	26*	5	-5
O=C1C2N=NN(CC(=O)N3N=C(c4ccccc4)CC3c3ccc([N+](=O)[O-])cc3)C2C(=O)N1c1ccccc1 (stereo not drawn)	0	0	·	·	16*	·
Cc1ccc(NC(=O)COc2coc(CN3CCc4ccccc4C3)cc2=O)c(C)c1	25*	-1	4	9	-4	8
O/N=C/c1ccc2ccccc2c1	0	2	-1	50*	0	5
Cc1ccccc1OC(C)C(=O)NCCCN1CCOCC1 (stereo not drawn)	0	0	-2	-3	-6	-2
CC1C=CCC2C(=O)N(c3ccccc3OC(=O)c3cccs3)C(=O)C12 (stereo not drawn)	-2	1	2	4	-4	-1
Cc1ccc(C)n1-c1ccc(C(=O)/C=C/N(C)C)cc1	14	3	2	2	16*	0
Cc1ccc(Nc2nc(-c3c(C)nc4ccccn34)cs2)cc1	28*	5	7	6	5	9
N/C(=N\OC(=O)c1ccc(Cl)cc1Cl)c1ccc(Cl)cc1	-4	-1	-22	37*	-1	7
O=C1Nc2ccccc2C(O)(C(=O)NCc2ccco2)N1c1ccc(Cl)c(Cl)c1 (stereo not drawn)	6	-8	4	5	-2	8
N#Cc1c(N2CCN(C(=O)c3ccccc3Cl)CC2)nc(-c2ccccc2)c2c1CCCC2	2	0	4	-1	-2	5
O=C(Nc1ncc2c(n1)-c1ccccc1CC2)c1ccccc1	-1	2	1	5	0	-1
Nc1ccccc1SCCS(=O)(=O)c1ccc(Cl)cc1	2	-2	8	28*	-4	6
COc1ccc(N(CC(=O)Nc2cc(C)cc(C)c2)S(=O)(=O)c2ccccc2[N+](=O)[O-])c(OC)c1	2	0	-6	-1	1	-5
O=c1[nH]c2ccccc2c(=O)n1Cc1ccco1	-1	4	7	5	-1	1
N#C/C(=N\Nc1cccc(Cl)c1)C(=O)c1ccccc1	26*	3	22	2	7	-3
O=C(Nc1ccncc1)Nc1ccc(Cl)cc1Cl	·	·	-10	4	·	-3
C=CCn1c(C)cc(-c2csc(N)n2)c1C	16	0	9	2	15	-1
Cc1cccc(Nc2nnc(SC/C(O)=C(\C#N)c3nc4ccccc4[nH]3)s2)c1	25*	-1	-13	20	5	16
O=C(Nc1ccc(S(=O)(=O)Nc2nccs2)cc1)c1nn(-c2ccccc2)ccc1=O	25*	-1	24	11	6	9
CC(Oc1ccc(Cl)cc1Cl)C(=O)NC1=NN(c2ccccc2)C(=O)C1 (stereo not drawn)	12	4	13	17	17*	1
Cc1cccc(N=Cc2cc3c(cc2[N+](=O)[O-])OCO3)c1	28*	-4	5	4	-3	14
O=C(c1cn(-c2ccccc2)nc1-c1cccnc1)N1CCN(S(=O)(=O)c2ccc(Cl)cc2)CC1	·	·	-4	29*	·	4
CN1CCN(C(=O)CSc2ccc(Cl)cc2)CC1	1	-1	-3	12	-2	1
O=C(CNS(=O)(=O)c1ccccc1)NCC(=O)OCc1ccc(Cl)cc1	5	1	-2	27*	-4	0
SMILES	pPAFAH inh	PP5 primary	PAFAH2 inh	PAFAH1B2 inh	PP1 counter	PAFAH1B3 inh
Oc1[nH]c2ccccc2c1N=Nc1ccccc1	1	0	-4	0	-1	1
CC(C)C(=O)NC(=S)Nc1c(Cl)ccc2nsnc12	1	-2	4	4	-1	8
O=C(N/C=C/c1ccco1)Nc1cccc(Cl)c1	27*	-2	·	·	-3	·
Cc1ccc(N(CC(=O)NCc2ccco2)C(=O)CCC(=O)Nc2ccccn2)cc1C	7	2	6	-1	5	3
Cc1cccc(N2CCN(C(=O)c3ccc4nc(-c5ccco5)c(-c5ccco5)nc4c3)CC2C)c1 (stereo not drawn)	26*	7	1	2	9	6
Cc1ccc(/C=C/C(=O)NCc2ccccn2)o1	10	0	5	-4	-2	3
Cc1cc(Cl)ccc1C(=O)C1CCCN(C(=O)c2ccc3ncccc3c2)C1 (stereo not drawn)	25*	3	-4	-1	0	12
CCOc1ccc(NC(=S)NC(=O)/C=C/c2ccc(OC)c(OC)c2)c([N+](=O)[O-])c1	-6	0	3	2	1	5
CCOC(=O)C1CCCN(Cc2ccc(OCC)cc2)C1 (stereo not drawn)	5	3	1	-2	-4	3
Cc1ccc(S(=O)(=O)N2[C@@H](c3ccc(Br)cc3)C(C(=O)O)=CC[C@H]2c2ccc(Cl)c(Cl)c2)cc1	21	·	0	87*	·	0
COCCNc1ncnc2c1[nH]c1ccccc12	28*	5	-3	5	0	6
CCCCn1c(NC(=O)c2ccccc2)c(C#N)c2nc3ccccc3nc21	·	·	55*	44*	·	59*
O=C(NC1CCCCC1)c1sc(=S)n2c1[nH]c(=O)c1ccccc12	32*	1	56*	42*	0	32*
CC(C)C(=O)Nc1csc(C(F)(F)F)c1-c1ccccc1	4	2	1	27*	-8	0
CCOC(=O)C1(Cc2cccc(OC)c2)CCCN(S(=O)(=O)CC)C1 (stereo not drawn)	-7	2	-3	2	0	0
CC(C)(O)c1nnn(-c2ccccc2)c1C(F)(F)F	0	0	1	1	-1	-4
CS(=O)(=O)c1ccc(C(=O)Nc2ccc(N3CCCC3)cc2)c(Cl)c1	3	3	-4	9	1	1
COC/C=C/C1=CC2=CC(=O)C(C)(OC(=O)c3cnc4ccccc4n3)C(=O)C2=CO1 (stereo not drawn)	55*	-2	·	·	-3	·
